According to PubChem BioAssay AID2284382 (EPA ToxCast):
Records with an inconclusive call do not appear. Activity calls are given as the source filed them. Rule for the calls: active = hit-call score of the fitted dose curve at least 0.9, where 1 is the maximum; inconclusive = response in the unintended direction; inactive = score below 0.9.

Assay: CCTE_Mundy_HCI_iCellGABA_NOG_NeuriteLength: CCTE's Neurite Outgrowth Assay in iCellGABA cells for Neurite Length, Mundy Lab
Protocol: CCTE_Mundy_HCI_iCellGABA_NOG is a multiplexed, cell-based-readout assay that uses iCell GABANeurons from FUJIFILM Cellular Dynamics, Inc. (FCDI), human GABAergic enriched neurons derived from induced pluripotent stem (iPS) cells, with measurements taken at 50.33 hours after chemical dosing in a microplate: 96-well plate.CCTE_Mundy_HCI_iCellGABA_NOG_NeuriteLength is one of four components of the CCTE_Mundy_HCI_iCellGABA_NOG assay. It measures neurite outgrowth related to neurite length using High Content Imaging of fluorescently labelled markers.Data from the assay component CCTE_Mundy_HCI_iCellGABA_NOG_NeuriteLength was analyzed at the endpoint CCTE_Mundy_HCI_iCellGABA_NOG_NeuriteLength in the positive analysis fitting direction relative to DMSO as the negative control and baseline of activity. Using a type of morphology reporter, loss-of-signal activity can be used to understand developmental effects.
Exposure starts 2 hours post-plating by adding 10 ul of the working solution to 90 ul of media in the wells for a 1/10 dilution. Forty-eight hours after chemical treatment cells are fixed by direct addition of 100 ul of warm (37C) Dulbecco's phosphate buffered saline (DPBS) fixative solution containing 8% paraformaldehyde, 8% sucrose, and 0.1% of 3 mg/ml Hoechst 33342 into each well. Primary antibodies are prepared by dilution in Immunocytochemical Staining Buffer (ISB), 10X Dulbecco's PBS, 0.1% Saponin, 5% Bovine Serum Albumin, 0.5% NaN3 (Sodium Azide) and betaIII-tubulin (rabbit anti-betaIII-tubulin, 1:800) followed by Alexa Fluor-488 secondary (1:500) to label neuronal cell bodies and neurites. A Cellomics ArrayScan VTi HCS Reader is used for automated image acquisition and analysis of neurite outgrowth.

| SMILES | outcome | AC50 |
| --- | --- | --- |
| CCOP(=S)(Oc1cnc(C(C)(C)C)nc1)OC(C)C (stereo unspecified) | inactive | – |
| COP(=O)(OC)C(O)C(Cl)(Cl)Cl (stereo unspecified) | – | 50 µM (active) |
| COP(=O)(OC)O/C(C)=C/C(=O)N(C)C | inactive | – |
| CNC(=O)CSP(=S)(OC)OC | inactive | – |
| CCCSP(=O)(OCC)SCCC | inactive | – |
| CCN(CC)c1nc(C)cc(OP(=S)(OC)OC)n1 | – | 78.8 µM (active) |
| COP(=O)(OC)OC=C(Cl)Cl | inactive | – |
| CCCSP(=O)(OCC)Oc1ccc(Br)cc1Cl (stereo unspecified) | inactive | – |
| CCOP(=O)(SC(C)CC)N1CCSC1=O (stereo unspecified) | inactive | – |
| CCOC(=O)CC(SP(=S)(OC)OC)C(=O)OCC (stereo unspecified) | – | 78.6 µM (active) |
| COP(=O)(OC)OC(Br)C(Cl)(Cl)Br (stereo unspecified) | – | 11.6 µM (active) |
| CCOP(=S)(OCC)OC(Cl)C(Cl)(Cl)Cl (stereo unspecified) | – | 29.9 µM (active) |
| CCOC(=O)CC(SP(=O)(OC)OC)C(=O)OCC (stereo unspecified) | inactive | – |
| CNC(=O)CSP(=O)(OC)OC | inactive | – |
| CCOP(=S)(OCC)Oc1ccc2c(C)c(Cl)c(=O)oc2c1 | – | 58 µM (active) |
| CCCCSP(=O)(SCCCC)SCCCC | inactive | – |
| CCOP(=S)(OCC)SCSC(C)(C)C | inactive | – |
| CCOP(=S)(OCC)SCSCC | inactive | – |
| COP(=S)(OC)SCN1C(=O)c2ccccc2C1=O | – | 67.2 µM (active) |
| CCOP(=S)(OCC)Oc1nc(Cl)c(Cl)cc1Cl | – | 24.3 µM (active) |
| COP(=O)(OC)O/C(=C\Cl)c1cc(Cl)c(Cl)cc1Cl | – | 60.7 µM (active) |
